# From the OligoGym collection
# Target: PION
# Assay: pooled miR-30 sensor sort-seq; sequence = guide strand
# Settings: shRNA
# Also: reference of the scale not given here.
row,Sequence,sensor-assay potency score (higher = more potent)
1,TTAGTAGACTGAACTAAACTTG,-0.14
2,AACATACACACAAACTTCCTGT,0.437
3,TAACATACACACAAACTTCCTG,0.883
4,TTTTCTTCTTTTCTACACCCTG,-0.629
5,TTTCTTCTTTTCTACACCCTGT,0.0243
6,TTTTCTAAAACATCTGCGCCGC,-0.387
7,TTGAACATTAAGTAGGTGGAAG,-0.626
8,TAGTAGACTGAACTAAACTTGC,-0.883
9,TATAGTTCTGAAGCAGTCGCGT,-0.318

# Target: PIP5K1B
# Assay: as above
# Settings: shRNA
row,Sequence,sensor-assay potency score (higher = more potent)
1,TTGAACTGGAAGGTAACCCTTT,0.268
2,TTGCAGGAAATCTAAGTCCTTA,-0.188
3,TTGAGGACACAATCTCCTGTGA,-0.569
4,TTCGCTTATACGTTGAGCCTTT,0.43
5,TCTAACTTCTTCATTAACCTAT,0.135
6,TAATCCATGATCTTGAAGCTTT,-0.406
7,TTTGAATAGAGTGTAGGCCTGT,0.71
8,TTGCATACAATACAGTCCGTAA,-1.09
9,TTAAATTCATGTAATAGCCTGG,0.247
10,TTGGTCTATGAACAGAAACAGT,-1.55
11,TTGACATCTTGAAAACTCTTAA,-0.776

# Target: PIP5KL1
# Assay: as above
# Settings: shRNA
row,Sequence,sensor-assay potency score (higher = more potent)
1,TACCTCTCGGAGATGCGGCCGG,-0.502
2,TATCAGGAGGCTGTAATCCAGC,-1.11
3,TATCCAGTTCCATCTGGCGGAG,-1.65
4,TTTGGGCTCTCGACTCTTCCGG,-0.891
5,TAATCCAGCACGTTGAGCTCCC,-0.232
6,TTGGGCTCTCGACTCTTCCGGG,-0.549
7,TTTGATGTCATACCTCTCGGAG,-0.872
8,TTGAGCTCCCGGAGGAAGGTGG,-0.608
9,TGTCTTCCACAGGTGCTCCAGC,-0.631
10,TTGATGTCATACCTCTCGGAGA,-1.04
11,TTGCGGAGCCCGTAGACTGTGG,-1.6
12,TAGCGCAGTGTCTTCCACAGGT,0.0204

# Target: PITPNM3
# Assay: as above
# Settings: shRNA
row,Sequence,sensor-assay potency score (higher = more potent)
1,TTGCGCAGGATCATGCGCGAGT,-0.913
2,TTGCTGAGACGCTTGCTGCTGG,-0.433
3,TATGTGATGCGACCACTGCTGT,-0.671
4,TTCCTCGCTGTCTTCGTGGATC,-1.05
5,TTACGAAGCCACTTCTCCCGGG,-0.085
6,TCTTCGTGGATCTCGATGCTTC,-0.715
7,TTCTCCTTGATGCTCGTCCAGT,-0.95
8,TTTGCTGAGACGCTTGCTGCTG,-0.757
